About 83,000 compounds went through this panel and 20% of them were active in at least one assay; those are over-represented in the sample as a whole.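 The endpoint reported here, percent growth, reads 100 for growth as untreated, 0 for no net growth and -100 for all cells dead.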 Activity calls are given as the source filed them.
system: UO-31 renal; assay: NCI-60 one-dose screen, 48 h (100 = growth as untreated, 0 = no growth, -100 = all killed); conditions: 10 µM unless noted
Protocol: Growth inhibition of the UO-31 human tumor cell line is measured as a screen for anti-cancer activity. Cells are grown in 96 well plates and exposed to the test compound for 48 hours. Compounds are tested at a single concentration, which is 10^-5 M for most compounds. The reported endpoint is percent growth (GI% or GIPRCNT), where numbers from 0 - 100% represent growth inhibition, and numbers from -100% - 0 represent cell death. For example, a value of 40 represents 60% growth inhibition. A value of 0 means no net growth occurred over the course of the experiment. A value of -40 indicates 40% of cells at the beginning of the experiment died by the end of the experiment. A value of -100 means all cells are dead at the end of the experiment.
NCI-60 Human Tumor Cell Lines Screen was performed using the standard one-dose NCI protocol, which is described in more detail at https://dtp.cancer.gov/discovery_development/nci-60/default.htm.
Compounds with GIPRCNT values below 10 were considered active. Activity score was based on GIPRCNT using the following formula: […]
Score is 0 for GIPRCNT values of 100 or above, 50 for GIPRCNT values of 0, and 100 for GIPRCNT values of -100.

| SMILES | growth |
| --- | --- |
| CNC1=C([N+](=O)[O-])C(c2ccccc2O)C(C#N)=C(c2cccs2)O1 (stereo not given) | 70.5% (inactive) |
| CN1C2CCC1/C(=C\c1ccc(Cl)cc1)C(=O)/C2=C/c1ccc(Cl)cc1 | 58.4% (inactive) |
| CC(C)=CC[C@@H]1CC2(CC=C(C)C)C(=O)C(OC3(C(=O)c4ccccc4)C(=O)C4(CC=C(C)C)C[C@@H](CC=C(C)C)C(C)(C)C(CC=C(C)C)(C4=O)C3=O)(C(=O)c3ccccc3)C(=O)C(CC=C(C)C)(C2=O)C1(C)C (stereo not given in full) | -7.33% (active) |
| O=C(Nc1cccc(C2=NCCN2)c1)c1ccc(N=Nc2ccc(C(=O)Nc3cccc(C4=NCCN4)c3)cc2)cc1 | 72.8% (inactive) |
| C=C(c1ccc(C(=O)NCCCn2ccnc2)cc1)c1cc2c(cc1C)C(C)(C)CCC2(C)C | -20.4% (active) |
| CNC(=O)OC1C(O[C@H]2C[C@H]3[C@@H]4CC=C5C[C@@H](O)CC[C@]5(C)[C@H]4CC[C@]3(C)[C@H]2[C@H](C)C(=O)CCC(C)C)OCC(O)C1OC1OCC(O)C(O)C1OC(=O)c1ccc(OC)cc1 (stereo not given in full) | -18.8% (active) |
| COc1cc(/C=C/c2cc(/C=C/c3ccc(O)c(OC)c3)n(C(=O)Nc3ccc(F)c(Cl)c3)n2)ccc1O | -17% (active) |
| CN(C)c1ccc(/C=C\c2cccc[n+]2C)cc1 | 59.5% (inactive) |
| CS(=O)(=O)c1ccc(C(=O)Nc2ccc(Cl)c(-c3ccccn3)c2)c(Cl)c1 | 24.6% (inactive) |
| CC(C)CC(=O)C(CCc1ccccn1)C(C)C (stereo not given) | 103% (inactive) |
| CCn1c(Cc2ccccc2Nc2c(Cl)cccc2Cl)nnc1SCC(=O)Nc1ccccc1C(F)(F)F | 74.8% (inactive) |
| Cc1ccc(C(CN(C)C)C(=O)c2ccccc2)cc1 (stereo not given) | 53.5% (inactive) |
| CCOC(=O)C1=C(C(=O)OCC)N(c2cc(OC)c(OC)c(OC)c2)C(N)=C(C#N)C1c1cc(=O)[nH]c2ccccc12 (stereo not given) | 76.8% (inactive) |
| C=C1C(=O)O[C@H]2[C@H]1CC/C(COC(=O)N[C@@H](Cc1c[nH]c3ccccc13)C(=O)OC)=C\CC[C@@]1(C)O[C@@H]21 | 41.3% (inactive) |
| O=C(NO)c1ccc(CNc2cccc3nc(C4CC4)n(-c4ccccc4)c(=O)c23)cc1 | 3.57% (active) |
| Cc1c(C(N)=O)sc2ncn(CC(=O)NN=C3CCCCC3)c(=O)c12 | 124% (inactive) |
| C=CCCCCOc1cccc(/C=C2\N=C3SCCCN3C2=O)c1 | 76.6% (inactive) |
| COc1ccc2nc3cc(Cl)ccc3c(NC(=O)CSc3ccc(Cl)cc3)c2c1 | -96.1% (active) |
| COc1ccc(-n2nc(C(=O)Nc3ccc(F)cc3)nc2-c2cc(OC)c(OC)c(OC)c2)cc1 | 51.6% (inactive) |
| CCc1c(C)c2ccc(O)c(-c3cc(-c4ccccc4)c(C#N)c(=O)[nH]3)c2oc1=O | 62.9% (inactive) |

| SMILES | growth |
| --- | --- |
| O=C(/C=C/c1ccco1)c1ccccc1O | 87.5% (inactive) |
| O=C(Nc1cccc(-n2ccc3c(NC(=O)c4ccccc4)nccc32)c1)c1ccc(Cl)c(Cl)c1 | -78.1% (active) |
| O=C(Nc1ccccc1)c1cc2ccccc2s1 | 71.2% (inactive) |
| c1ccc(-c2nnn(-c3ccccc3)n2)cc1 | 81.3% (inactive) |
| COc1ccc2c(c1)sc1nc(-c3ccccc3)c(-c3cccc4ccccc34)n12 | 47.7% (inactive) |
| CCCCc1nc(Cl)c(C2CC(c3ccc(S(N)(=O)=O)cc3)=NN2c2cc(Cl)cc(Cl)c2)[nH]1 (stereo not given) | 58.3% (inactive) |
| CC(C)CCSc1nc(-c2ccc(F)cc2)c(C#N)c(N2CCN(C)CC2)n1 | 51.3% (inactive) |
| Cc1ccc2c(C)c3c(ccc4ccccc43)c[n+]2c1 | 45.9% (inactive) |
| CC(C)CCSc1nc(-c2ccc(F)cc2)c(C#N)c(N2CCCCC2)n1 | 80.4% (inactive) |
| CCCCSc1ncnc2c1ncn2C1CCCCO1 (stereo not given) | 91.2% (inactive) |
| COc1ccc(/C=C(\C#N)c2cc(OC)c(OC)c(OC)c2)cc1 | 28.5% (inactive) |
| O=C(O)c1ccccc1Oc1cc(-c2ccco2)nc(OCCN2CCOCC2)n1 | 87.6% (inactive) |
| CC(=O)Oc1c(Cl)c(Cl)c(Cl)c(Cl)c1Cl | 81.6% (inactive) |
| Cc1ccc([C@H]2c3[nH]c4ccccc4c3C[C@H]3C(=O)N(CCCCCCC(=O)NO)CC(=O)N23)cc1 | 57.2% (inactive) |
| O=C(/C=C/c1cn(-c2ccccc2)nc1-c1ccccc1)OCc1cn(-c2cccc([N+](=O)[O-])c2)nn1 | 68.7% (inactive) |
| CCC(=O)NC1=C(Cl)C(=O)C(NC(=O)CC)=C(Cl)C1=O | 2.01% (active) |
| COc1cc(Nc2ncccc2/C=C/C(=O)c2cc(OC)c(OC)c(OC)c2)cc(OC)c1OC | 65.6% (inactive) |
| Cc1ccncc1NC=O | 96.2% (inactive) |
| COc1ccc(-c2nn(C(=O)NCCN(C)C)cc2-c2ccncc2)cc1Cl | 52.6% (inactive) |
| O/N=C/c1ccncc1 | 102% (inactive) |
